Laboratory results taken from ChEMBL document CHEMBL3988442, “University of Dundee, Small-Polar-MMV Screening Library” (2021).

Target: AMP-activated protein kinase, AMPK (Homo sapiens) (UniProt P54646+O43741+P54619+Q9UGJ0+Q9Y478+Q13131+Q9UGI9)
Experiment: AMP-dependent Kinase enzyme assay. An in vitro enzyme assay that detects ADP turnover that is directly proportional to AMPK activity. This uses naive AMPK that is activated during the assay with MK-8722
Assay type: functional
Parameters: scale not given: direction of the effect not stated beside the values
Details: 30 µM

Row | Compound | Percent Effect [%]
1 | Cc1nn(C)c2nc(N3CCCC3c3nccs3)sc12 (stereo not given) | -1.47
2 | Cn1nccc1-c1cccc(CC2CCN(S(C)(=O)=O)C2)n1 (stereo not given) | 8.3
3 | CCc1nnc2n1CCN(C(=O)C(C)Oc1ccc(C#N)cc1)C2 (stereo not given) | 10.6
4 | Cc1n[nH]c(C)c1CCC(=O)N1CCc2c(nc[nH]c2=O)C1 | -0.287
5 | COc1cccc(C(C(=O)O)N2CCSCC2)c1F (stereo not given) | -1.18
6 | COC(=O)C1CCN(C(=O)Cn2ccc(-c3ccc(F)cc3)n2)CC1 | -0.768
7 | Oc1cccc(CNCc2ccc(-n3cncn3)nc2)c1 | 2.63
8 | O=C(CCc1nnc(-c2ccsc2)o1)NCC1CCN(C2CC2)C1 (stereo not given) | 4.06
9 | COCc1cccc(NC(=O)NCCCN(C)S(C)(=O)=O)c1 | -1.69
10 | CN(Cc1cccc(O)c1)Cc1cnn(C)c1 | -1.1
11 | CC(O)c1cccc(OCc2ccon2)c1 (stereo not given) | 4.94
12 | COc1ccc(CCC(=O)N2CCN(c3nc(C)ns3)CC2)cc1 | -3.26
13 | CCCNC(=O)c1[nH]nc(C2CC2)c1Br | 2.02
14 | C[C@@H]1CN(c2cccnn2)CC[C@@]1(O)C1CCOCC1 | 2.06
15 | CN(C)CC(O)Cn1cc(NCc2ccc(Br)cc2)cn1 (stereo not given) | -39.9
16 | O=C(c1cccc2ccnn12)N1CCCC1Cn1cccn1 (stereo not given) | -1.71
17 | CCNC(=O)[C@@H]1C[C@H](N)CN1c1cc(CC)nc(N(C)C)n1 | -13.7
18 | O=C1CC[C@@H](C(=O)N2CCC(Cn3cc(C4CCCCC4)nn3)CC2)N1 | 4.87
19 | CN(CC(=O)Nc1ccccc1)C(=O)CN(C)c1ccc(Cl)cn1 | 2.82
20 | O=C1NCCCC12CCN(Cc1ccc(-c3ccccc3)s1)C2 (stereo not given) | 6.83
21 | CCC(C(=O)NC1(COC)CCCC1)n1cccn1 (stereo not given) | -12
22 | CCN(CC)C(=O)CN1CCCC1C(=O)N(C)C (stereo not given) | -2.41
23 | NS(=O)(=O)c1ccc(NCc2ccco2)c2ncccc12 | -2.08
24 | CCCC(=O)NCCc1cc(NC)nc(-c2ccccn2)n1 | -2.74

Row | Compound | Percent Effect [%]
25 | CC(C(=O)NC1(C#N)CCCCC1)N1CCc2c(ncn2C)C1 (stereo not given) | -9.22
26 | NC(=O)COc1ccc(CN2CC[C@@]3(O)CCCC[C@H]3C2)cc1Cl | 3.71
27 | Cc1nn(C)c2nc(N3CCCCC3c3nccs3)sc12 (stereo not given) | 5.6
28 | COc1ccc(C(C)NCCc2ccc(NC(C)=O)cc2)c(OC)c1 (stereo not given) | 8.45
29 | CS(=O)(=O)N1CCCC(c2cccc(-c3ccccc3F)n2)C1 (stereo not given) | 12.2
30 | Cc1ccc2nc(CN3CCCCC3CCN3CCOCC3)cn2c1 (stereo not given) | 6.28
31 | Cc1nnc(CCNC(=O)Nc2ccc(S(C)(=O)=O)cc2)[nH]1 | 6.21
32 | COc1cccc2ccc(N3CCC(O)(C(=O)O)CC3)nc12 | 1.15
33 | Cc1cc(C(=O)N2C[C@@H](CN(C)CCN(C)C)[C@@H](CO)C2)nc(C)n1 | -14.8
34 | Cc1nc2cc(-c3nccn3C)nn2c(N2CCC(O)CC2)c1C | 20.2
35 | CS(=O)(=O)c1ccc(CNC(=O)NCc2cc[nH]n2)cc1 | -5.06
36 | CCC[C@@H]1CN(Cc2cc(C#N)n(C)c2C)C[C@H]1NS(C)(=O)=O | -87.1
37 | O=C1CCC2(CCOC2)CN1Cc1nncn1CCc1ccccc1 (stereo not given) | 14.2
38 | COc1cccc(-c2nc(CNCCc3cccnc3)cs2)c1 | -3.62
39 | O=C(COCC1CCCO1)N(Cc1cccnc1)c1ccc(F)cc1 (stereo not given) | -8.95
40 | CS(=O)(=O)NCc1cccc(COC2CCCCC2)c1 | 4.87
41 | Cc1n[nH]c(C)c1CCN(C)c1ccc(-c2nc(C3CC3)no2)cn1 | -6.17
42 | COc1c(C)cnc(CN2CCCC(c3noc(C4CC4)n3)C2)c1C (stereo not given) | -0.157
43 | O=C(c1cncc(NCC2COc3ccccc3C2)n1)N1CCCC1 (stereo not given) | 8.04
44 | Cc1cc(N(C)CC2COc3ccccc3O2)nc(N)n1 (stereo not given) | 2.34
45 | CC1COCCN1C(=O)Cc1cc(Cl)c2c(c1)OCCO2 (stereo not given) | 13.4
46 | O=C(CN1CCCC(c2ccn[nH]2)C1)N1CCCc2ccccc21 (stereo not given) | -2.2
47 | Cc1nn(C)c(C)c1CCC(=O)NCC1(C(N)=O)CCOCC1 | 1.16
48 | COc1ccc(OC2CCN(C(=O)c3ccc(C(C)=O)s3)CC2)cc1 | -2.68

Row | Compound | Percent Effect [%]
49 | COc1ccc(C(=O)NCC2CCCN(C3CCOCC3)C2)c(O)c1 (stereo not given) | 14.3
50 | O=C(NCCC1CN(C2CCCC2)CCO1)c1cc(=O)[nH]c(=O)[nH]1 (stereo not given) | -0.888
51 | N#CCCN(CCC#N)C(=O)c1cccc(N2CCNC2=O)c1 | -2.85
52 | CCc1ncc2c(n1)CN(c1nnc(C)c(C)c1C#N)CC2 | -14.7
53 | COc1ccc(Br)c(NC(=O)NCc2ncnn2C)c1 | -1.33
54 | CCC(C)(CC(=O)OC)NCc1cc(C)on1 (stereo not given) | -1.46
55 | Cc1cc(=O)[nH]c(-n2nc(-c3ccccc3)cc2N)n1 | -11.4
56 | CNC(=O)COC(=O)c1cccc(-n2ccc(C(F)(F)F)n2)c1 | 5.41
57 | Cc1nnc(CN(C)CC(=O)NC(C)(C)c2ccc(F)cc2)n1C | 6.43
58 | CC(C)c1noc(C(C)N2CCN(Cc3nc4ccccc4[nH]3)CC2)n1 (stereo not given) | -0.358
59 | O=C1CN(c2ccc(C(=O)N3CCc4ccccc43)cn2)CCN1 | 5.07
60 | COC(=O)c1ccc(OCCn2cnc(C#N)n2)cc1 | 0.636
61 | NC(=O)CN1CCc2c(Br)ccc(F)c2C1 | 1.51
62 | Cc1cccc(N2CCN(C(=O)CNCCn3cccn3)CC2)c1 | -3.32
63 | Cc1nn(C)c(C)c1C1CCCN1C(=O)c1cc(C(N)=O)cs1 (stereo not given) | -0.756
64 | COC(=O)c1occc1Cn1cc(Br)cn1 | -0.99
65 | CCn1c(C2CCN(C(=O)c3ccc4cc[nH]c4c3)CC2)n[nH]c1=O | -10.8
66 | OC1CCN(C2CCN(c3ccc(Cn4ccnc4)cn3)CC2)CC1 | -3.24
67 | O=C(Cn1ccc2ncccc2c1=O)N1CCSCC1 | -4.34
68 | Cc1nc2cc(C3CCOCC3)nn2c(NCC2COCCO2)c1C (stereo not given) | 1.07
69 | CSCCC(=O)N1CCN(CC(C)(C)O)CC1 | -5.46
70 | COCCN(CCOC)C(=O)c1cnn(C)c1-n1c(C)ccc1C | -1.28
71 | O=C(NCc1nncn1C1CC1)c1cccnc1Oc1ccccc1 | 1.39
72 | Cc1cnc(C(=O)NCC2CCOc3ccccc3C2)cn1 (stereo not given) | -2.4

Row | Compound | Percent Effect [%]
73 | O=C(CN1CCC(c2nnc(C(F)(F)F)o2)CC1)NCc1ccccc1 | 0.729
74 | O=C(Nc1cn[nH]c1)NC1CCN(c2ccccc2OC(F)F)C1 (stereo not given) | -1.4
75 | N#CCCN(Cc1ccccn1)C(=O)c1cccc(CN2CCCC2)c1 | 0.67
76 | CC(NCc1nnc2n1CCCC2)c1nc(-c2cccs2)no1 (stereo not given) | -0.613
77 | CC(NC(=O)N1CCCN(CC(F)F)CC1)c1ccco1 (stereo not given) | -1.66
78 | O=C(O)c1ccccc1-c1ccc(CN2CC(c3ccncn3)C2)o1 | 11.8
79 | Cc1ccc(-c2nc(C(=O)N(C)CC(=O)N(C)C)cs2)c(C)c1 | -3.64
80 | CN(C)CCCC(=O)NC1CC(C)(C)Cc2nc(C(C)(C)C)ncc21 (stereo not given) | 8.49
81 | COCc1nc2cc3c(cc2c(=O)o1)OCCCO3 | -7.41
82 | O=C1CCCCN1CCc1nc(C2(c3ccc(F)cc3)CCOC2)no1 (stereo not given) | 0.752
83 | Cc1ccc(CN(C(=O)NCC2CCS(=O)(=O)C2)C2CC2)o1 (stereo not given) | -7.42
84 | CN(C(=O)c1ccc(C#N)cc1)c1nnc(C2CCOC2)s1 (stereo not given) | 11.3
85 | CCN(CC(=O)N(C)C)C(=O)c1ccc(-c2nc(C)cs2)cc1 | 8.68
86 | CC(c1ccc(F)cc1F)N1CCN(CCN2CCCC2=O)CC1 (stereo not given) | -18
87 | CN1CCC(Nc2cc(Cl)ccc2OCC(F)(F)F)C1=O (stereo not given) | -5.49
88 | CCn1cc(S(=O)(=O)NCc2ccnc(-n3ccnc3)c2)cn1 | -0.563
89 | CC(Cc1cccc(F)c1)C(=O)NS(=O)(=O)c1ccc(F)cc1 (stereo not given) | 0.261
90 | Cc1ccccc1CCC1CCCN(C(=O)Cc2cc(=O)[nH]c(N)n2)C1 (stereo not given) | -3.84
91 | N#Cc1c(C2CC2)cc(-c2ccc(F)c(F)c2)nc1N | 10.4
92 | CCS(=O)(=O)NCC(=O)N1CCC(c2cc3ccccc3[nH]2)CC1 | 6.95
93 | Cc1nc(NC(=O)C(C)N(C)Cc2cccc(C#N)c2)sc1C (stereo not given) | 7.53
94 | COc1ccccc1CCNC(=O)CNCC1CN(C)CCO1 (stereo not given) | -4.87
95 | CC1(c2ncc(CN3CCN(c4ccccn4)CC3)cn2)CCCCO1 (stereo not given) | 5.55
96 | Cc1noc(C)c1CCCNC(=O)Nc1ccc2c(c1)CC(=O)N2 | 33.6

Row | Compound | Percent Effect [%]
97 | Cc1ccccc1-n1ccnc1S(=O)(=O)Cc1nsc(N(C)C)n1 | -1.55
98 | CCN1CC2(CCN(CC3COCCO3)CC2)OC1=O (stereo not given) | -1.21
99 | Cc1cc(CNCC2(O)CCOCC2)ccc1Br | -7.22
100 | CCC(C(=O)NC1(C(N)=O)CCCC1)n1cccn1 (stereo not given) | -1.13
101 | NC(=O)CCn1ccc(NCc2cc(F)ccc2Br)n1 | -0.0146
102 | Cc1ccc(N2C[C@@H]3CN(C(=O)NC4CCCC4)C[C@]3(C(=O)O)C2)nn1 | -1.71
103 | CNC(=O)C1CN(C(=O)Cc2ccc(OC)cc2)Cc2cn(C)nc21 (stereo not given) | -3.48
104 | Cc1noc(C)c1C(=O)N1CCC(n2cccn2)CC1 | -9.16
105 | Cc1cnc(C(=O)N2CC(=O)N(c3ccccc3Cl)CC2C)cn1 (stereo not given) | 12.5
106 | NC(=O)C1CCN(CCCNC(=O)Nc2nccs2)CC1 | 5.68
107 | O=C(CCC1CCCO1)NCCCO (stereo not given) | -4.81
108 | Cc1cc(C)nc(NC2CCN(CCOC(C)C)CC2)n1 | 7.53
109 | Cn1cc(N2CCN(c3ccc(C#N)cc3Br)CC2=O)cn1 | -4.14
110 | Cc1ccc(CNC(=O)c2ccc(=O)n(C)n2)c(OC2CCCC2)c1 | 12.3
111 | CCc1cc(=O)n(CCNC(=O)Nc2ccc(OC(F)(F)F)cc2)cn1 | -3.24
112 | CN(CCNC(=O)Nc1cnn(C)c1)Cc1ccc(F)cc1 | 0.603
113 | Clc1ccc(COCC2CCN(Cc3ccccn3)CC2)cc1 | 4.9
114 | CC(=O)Nc1ccc(CN2C[C@H]3CC[C@@H]2CN(c2ncccn2)C3)cc1 | 13
115 | CCCN(CCO)C(=O)c1cc(COc2ccc3c(c2)CCCC3)on1 | 5.46
116 | CSc1ccc(NC(=O)Cn2cc(NC(C)=O)cn2)cc1 | -11.9
117 | CC(NC(=O)c1ccc(C(N)=O)cc1)c1cccc(N2CCOC2=O)c1 (stereo not given) | 4.89
118 | O=C(COc1cc(Cl)cc(Cl)c1)NCc1nncn1C1CC1 | -6.22
119 | CCN(CC)C1CCN(C(=O)Nc2cc(F)c(OC)c(F)c2)C1 (stereo not given) | -3.29
120 | O=C(Nc1ccccn1)c1ccc(F)c(S(=O)(=O)NC2CC2)c1 | 1.7
